Assay results: PubChem BioAssay (NCI)
The panel holds about 83,000 compounds, 20% with a hit somewhere; the sample as a whole holds those more often.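 For each line, cells grew in 96-well plates with the test compound present at a single concentration for 48 hours.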 Activity calls are given as the source filed them. How the source made its calls: active means growth percent below 10; inactive means the rest.

How the values were obtained:
Test in all cases: NCI-60 one-dose screen, 48 h (100 = growth as untreated, 0 = no growth, -100 = all killed)
Settings in all cases: 10 µM unless noted
K-562 leukemia = system: K-562 leukemia
MALME-3M melanoma = system: MALME-3M melanoma
MDA-MB-231 breast = system: MDA-MB-231 breast
RXF 393 renal = system: RXF 393 renal
SF-268 CNS = system: SF-268 CNS
SF-295 CNS = system: SF-295 CNS
SF-539 CNS = system: SF-539 CNS
UACC-257 melanoma = system: UACC-257 melanoma
M14 melanoma = system: M14 melanoma
HCT-15 colon = system: HCT-15 colon
HT29 colon = system: HT29 colon
SNB-75 CNS = system: SNB-75 CNS
SNB-19 CNS = system: SNB-19 CNS
U251 CNS = system: U251 CNS
PC-3 prostate = system: PC-3 prostate
SK-MEL-5 melanoma = system: SK-MEL-5 melanoma
UACC-62 melanoma = system: UACC-62 melanoma
LOX IMVI melanoma = system: LOX IMVI melanoma
SK-MEL-28 melanoma = system: SK-MEL-28 melanoma
DU-145 prostate = system: DU-145 prostate

Measured: growth

CCOC(=O)NNc1cccc(Cl)c1
inactive: K-562 leukemia 102% | MALME-3M melanoma 93.6% | MDA-MB-231 breast 76.3% | RXF 393 renal 100% | SF-268 CNS 110% | SF-295 CNS 109% | SF-539 CNS 99.8% | UACC-257 melanoma 103% | M14 melanoma 104% | HCT-15 colon 107% | HT29 colon 109% | SNB-75 CNS 77.2% | SNB-19 CNS 98% | U251 CNS 100% | PC-3 prostate 89.7% | SK-MEL-5 melanoma 101% | UACC-62 melanoma 83.8% | LOX IMVI melanoma 92.8% | SK-MEL-28 melanoma 109%

Nc1c(C(=O)c2ccc(Br)cc2)sc2nc3c(cc12)CCCC3
inactive: DU-145 prostate 92.4% | MALME-3M melanoma 82.6% | MDA-MB-231 breast 91% | RXF 393 renal 62.5% | SF-268 CNS 101% | SF-295 CNS 98.2% | SF-539 CNS 92% | UACC-257 melanoma 91.9% | M14 melanoma 82.7% | HCT-15 colon 80.9% | HT29 colon 96.6% | SNB-75 CNS 101% | SNB-19 CNS 97.3% | U251 CNS 89.6% | PC-3 prostate 85.4% | SK-MEL-5 melanoma 92% | UACC-62 melanoma 93.9% | LOX IMVI melanoma 112% | SK-MEL-28 melanoma 89%

SCc1ccc(CS)cc1
inactive: DU-145 prostate 116% | MALME-3M melanoma 106% | MDA-MB-231 breast 123% | RXF 393 renal 112% | SF-295 CNS 109% | SF-539 CNS 104% | UACC-257 melanoma 114% | M14 melanoma 106% | HCT-15 colon 105% | HT29 colon 120% | SNB-75 CNS 109% | SNB-19 CNS 115% | U251 CNS 101% | PC-3 prostate 98.1% | SK-MEL-5 melanoma 95.7% | UACC-62 melanoma 105% | LOX IMVI melanoma 96.2% | SK-MEL-28 melanoma 112%

N[C@@H](CO)C(=O)O
inactive: DU-145 prostate 101% | K-562 leukemia 110% | MDA-MB-231 breast 93.4% | RXF 393 renal 108% | SF-268 CNS 95.1% | SF-539 CNS 113% | UACC-257 melanoma 104% | M14 melanoma 107% | HCT-15 colon 109% | HT29 colon 109% | SNB-75 CNS 93.3% | SNB-19 CNS 105% | U251 CNS 102% | PC-3 prostate 96.8% | SK-MEL-5 melanoma 104% | UACC-62 melanoma 91.9% | LOX IMVI melanoma 130% | SK-MEL-28 melanoma 107%

O=C(Nc1ccc(Br)cc1)Nc1ccccc1Cl
inactive: DU-145 prostate 91.1% | K-562 leukemia 84.5% | MDA-MB-231 breast 72.5% | RXF 393 renal 83% | SF-268 CNS 93.8% | SF-539 CNS 89.3% | UACC-257 melanoma 88% | M14 melanoma 89.2% | HCT-15 colon 87.1% | HT29 colon 95.3% | SNB-75 CNS 77.8% | SNB-19 CNS 117% | U251 CNS 91.9% | PC-3 prostate 83.9% | SK-MEL-5 melanoma 101% | UACC-62 melanoma 56.5% | LOX IMVI melanoma 81.3% | SK-MEL-28 melanoma 107%

O=C1C=CC(=O)N1CO
active: K-562 leukemia -29.9%
inactive: MALME-3M melanoma 130% | MDA-MB-231 breast 109% | RXF 393 renal 168% | SF-268 CNS 111% | SF-295 CNS 131% | SF-539 CNS 111% | UACC-257 melanoma 109% | M14 melanoma 109% | HCT-15 colon 116% | HT29 colon 105% | SNB-75 CNS 100% | SNB-19 CNS 103% | U251 CNS 117% | PC-3 prostate 102% | SK-MEL-5 melanoma 114% | UACC-62 melanoma 106% | LOX IMVI melanoma 120% | SK-MEL-28 melanoma 117%

CCCCCNCCCCCNc1cc(OC)cc2cccnc12
inactive: DU-145 prostate 104% | MALME-3M melanoma 60.2% | MDA-MB-231 breast 88.8% | RXF 393 renal 68.3% | SF-268 CNS 95.6% | SF-539 CNS 87.8% | UACC-257 melanoma 101% | M14 melanoma 87.3% | HCT-15 colon 88.6% | SNB-75 CNS 61.7% | SNB-19 CNS 94.1% | U251 CNS 79.8% | PC-3 prostate 69.6% | SK-MEL-5 melanoma 31.1% | UACC-62 melanoma 75.3% | LOX IMVI melanoma 95.5% | SK-MEL-28 melanoma 91.9%

COCCCNCC(=O)Nc1c(C)cccc1C
inactive: DU-145 prostate 113% | K-562 leukemia 120% | MDA-MB-231 breast 96.6% | RXF 393 renal 113% | SF-268 CNS 109% | SF-539 CNS 95.3% | UACC-257 melanoma 106% | M14 melanoma 114% | HCT-15 colon 108% | HT29 colon 112% | SNB-75 CNS 115% | SNB-19 CNS 110% | U251 CNS 104% | PC-3 prostate 102% | SK-MEL-5 melanoma 106% | UACC-62 melanoma 110% | LOX IMVI melanoma 101% | SK-MEL-28 melanoma 122%

CN(C)c1ccc(Nc2c3ccccc3nc3ccccc23)cc1
active: K-562 leukemia 8.82% | MALME-3M melanoma -14% | SF-295 CNS -7.58% | HCT-15 colon 6.89% | HT29 colon 8.13% | SNB-75 CNS 9.38% | SK-MEL-5 melanoma 9.1% | LOX IMVI melanoma -7.85%
inactive: MDA-MB-231 breast 43% | RXF 393 renal 21.6% | SF-268 CNS 27.7% | SF-539 CNS 17.5% | UACC-257 melanoma 18.3% | M14 melanoma 18.5% | SNB-19 CNS 28.4% | U251 CNS 23% | PC-3 prostate 33% | UACC-62 melanoma 14.3% | SK-MEL-28 melanoma 26%

COc1ccc2c(c1)CCCC21C(=O)Nc2ccccc21 (stereo not given)
inactive: DU-145 prostate 103% | MALME-3M melanoma 102% | MDA-MB-231 breast 99.4% | RXF 393 renal 110% | SF-268 CNS 86.6% | SF-539 CNS 101% | UACC-257 melanoma 110% | M14 melanoma 109% | HCT-15 colon 97.2% | HT29 colon 87.4% | SNB-75 CNS 101% | SNB-19 CNS 105% | U251 CNS 99.3% | PC-3 prostate 104% | SK-MEL-5 melanoma 103% | UACC-62 melanoma 106% | LOX IMVI melanoma 98% | SK-MEL-28 melanoma 111%

O=C1C=CC(=O)N1c1cccc(N2C(=O)C=CC2=O)c1
active: MALME-3M melanoma -36.4% | RXF 393 renal -2.87%
inactive: K-562 leukemia 104% | MDA-MB-231 breast 107% | SF-268 CNS 108% | SF-295 CNS 102% | SF-539 CNS 104% | UACC-257 melanoma 96.8% | M14 melanoma 98.8% | HCT-15 colon 23.1% | HT29 colon 23.5% | SNB-75 CNS 96% | SNB-19 CNS 147% | U251 CNS 111% | PC-3 prostate 99.9% | SK-MEL-5 melanoma 116% | UACC-62 melanoma 109% | LOX IMVI melanoma 73.5% | SK-MEL-28 melanoma 108%

CCOc1cccc(/C=N/NC(=O)Cc2ccc(Nc3ccnc(C(F)(F)F)c3)cc2)c1O
inactive: DU-145 prostate 33.2% | MALME-3M melanoma 34.3% | MDA-MB-231 breast 26.8% | RXF 393 renal 51.1% | SF-268 CNS 18.2% | SF-295 CNS 47.9% | SF-539 CNS 17.4% | UACC-257 melanoma 21.9% | HCT-15 colon 17.3% | HT29 colon 85% | SNB-75 CNS 39.4% | SNB-19 CNS 28% | U251 CNS 20.6% | PC-3 prostate 50% | SK-MEL-28 melanoma 60.6%
active: M14 melanoma 3.19% | SK-MEL-5 melanoma -36% | UACC-62 melanoma -5.55% | LOX IMVI melanoma 2.43%

COc1ccc(/C(=C\c2ccc3c(c2)OCO3)C(=O)Nc2nc3ccc(F)cc3s2)cc1OC
inactive: DU-145 prostate 98.2% | K-562 leukemia 101% | MDA-MB-231 breast 109% | RXF 393 renal 111% | SF-268 CNS 98.5% | SF-539 CNS 96.3% | UACC-257 melanoma 112% | M14 melanoma 94.3% | HCT-15 colon 108% | HT29 colon 95.3% | SNB-75 CNS 90.9% | SNB-19 CNS 109% | U251 CNS 96.2% | PC-3 prostate 88.2% | SK-MEL-5 melanoma 104% | UACC-62 melanoma 108% | LOX IMVI melanoma 101% | SK-MEL-28 melanoma 102%

O=C(/C=C/c1cc([N+](=O)[O-])ccc1Cl)c1ccccc1
active: LOX IMVI melanoma -18.9%
inactive: K-562 leukemia 24.4% | MALME-3M melanoma 102% | MDA-MB-231 breast 85.9% | RXF 393 renal 97.8% | SF-268 CNS 94.8% | SF-295 CNS 95.9% | SF-539 CNS 107% | UACC-257 melanoma 104% | M14 melanoma 94.1% | HCT-15 colon 110% | HT29 colon 14.3% | SNB-75 CNS 67.7% | SNB-19 CNS 87.8% | U251 CNS 46% | PC-3 prostate 85.4% | SK-MEL-5 melanoma 87.3% | UACC-62 melanoma 70.5% | SK-MEL-28 melanoma 104%

COc1ccc2c(c1)CCCC21C(=O)Nc2c(Cl)cccc21 (stereo not given)
inactive: DU-145 prostate 93% | MALME-3M melanoma 63.3% | MDA-MB-231 breast 77.4% | RXF 393 renal 86.5% | SF-268 CNS 75.8% | SF-539 CNS 73.3% | UACC-257 melanoma 83.8% | M14 melanoma 38.8% | HCT-15 colon 85% | SNB-75 CNS 41% | SNB-19 CNS 82.9% | U251 CNS 54.1% | PC-3 prostate 74.4% | SK-MEL-5 melanoma 76.8% | UACC-62 melanoma 58% | LOX IMVI melanoma 71.3% | SK-MEL-28 melanoma 64.7%

Fc1ccc2nc(-c3ccc(-c4noc(-c5ccc(Cl)cc5)n4)cc3)[nH]c2c1
inactive: DU-145 prostate 98.5% | K-562 leukemia 92.5% | MDA-MB-231 breast 106% | RXF 393 renal 110% | SF-268 CNS 105% | SF-539 CNS 100% | UACC-257 melanoma 101% | M14 melanoma 107% | HCT-15 colon 109% | HT29 colon 103% | SNB-75 CNS 110% | SNB-19 CNS 110% | U251 CNS 103% | PC-3 prostate 102% | SK-MEL-5 melanoma 104% | LOX IMVI melanoma 104% | SK-MEL-28 melanoma 128%

CCN(CC)CCNc1c(C)cc(CO)c(Cl)c1C
inactive: DU-145 prostate 120% | K-562 leukemia 115% | MDA-MB-231 breast 104% | RXF 393 renal 119% | SF-295 CNS 104% | SF-539 CNS 103% | UACC-257 melanoma 96.7% | M14 melanoma 110% | HCT-15 colon 106% | HT29 colon 97% | SNB-75 CNS 90.2% | SNB-19 CNS 92.8% | U251 CNS 105% | PC-3 prostate 97.9% | SK-MEL-5 melanoma 106% | UACC-62 melanoma 102% | LOX IMVI melanoma 98.8% | SK-MEL-28 melanoma 104%
